Entries with a potency or affinity are not part of this list.
Assay: HIV-1 Env-mediated cell fusion inhibitors, dose response, CCR5-tropic Env (AID 2279)
Settings: CCR5-tropic HIV-1 Env, reporter read-out; series mostly up to 50 µM; inhibition: at the top concentration; call rule not given here

inhibition, inactive:
O=C(O)c1cccc(-n2cccc2/C=C2/NC(=O)N(c3ccc(Cl)cc3)C2=O)c1 18.4%
CCCOc1ccc(C2C(C(=O)c3cc4ccccc4o3)=C(O)C(=O)N2c2cc(C)on2)cc1 (stereo not given) 31.8%
O=C(N/N=C/c1cc(Cl)cc([N+](=O)[O-])c1O)c1ccccc1NS(=O)(=O)c1cccs1 -28%
COc1ccc(O)c(C(=O)c2cc(SCC(=O)O)c3nc4sc5c(c4c(=O)n3c2)CCCC5)c1 36%
C/C(=N\Nc1ccc(C(=O)O)cc1)c1ccc2c(c1)Nc1ccccc1S2 27.4%
COc1ccc(C(=O)Nc2ccccc2C(=O)O)cc1NC(=O)C(c1ccccc1)c1ccccc1 32.5%
O=C(O)CN1C(=O)/C(=C\c2cc(Br)ccc2OCc2ccc([N+](=O)[O-])cc2)SC1=S -5.78%
O=C(O)COc1ccc(Br)cc1C(c1c(C(=O)O)[nH]c2ccccc12)c1c(C(=O)O)[nH]c2ccccc12 6.84%
Cc1ccc(-c2cc(C(=O)Nc3ccc(S(=O)(=O)Nc4onc(C)c4C)cc3)c3ccccc3n2)cc1 -9.23%
O=[N+]([O-])c1cc(Cl)cc(/C=N/NC(=S)Nc2ccc(S(=O)(=O)N3CCOCC3)cc2)c1O 17.4%
C=CC#CC[N+]1(CC#Cc2ccccc2)CCOCC1 -3.27%
Cc1cc(Cl)ccc1OC(C)C(=O)Nc1ccc(S(=O)(=O)Nc2cnc3ccccc3n2)cc1 (stereo not given) 22.9%
O=C(O)c1ccc(NS(=O)(=O)c2ccc3c(c2)C2C=CCC2C(c2ccccc2F)N3)cc1 (stereo not given) 1.73%
COc1cc(/C=C2\C(=N)N3N=C(S(C)(=O)=O)SC3=NC2=O)cc(OC)c1OCCOc1ccccc1C 6.64%
COc1cc(/C=C2\C(=N)N3N=C(S(C)(=O)=O)SC3=NC2=O)ccc1OC(=O)c1ccco1 -2.37%
O=C(O)c1cc(NC(=O)c2ccc(Br)cc2)cc(NC(=O)c2ccc(Br)cc2)c1 30.4%
CC(c1ccccc1)N1C(=O)c2ccc(C(=O)Nc3ccc(Br)cc3C(=O)O)cc2C1=O (stereo not given) 1.67%
COc1cc(NS(=O)(=O)c2ccc(NC(=S)NC(=O)c3sc4ccccc4c3Cl)cc2)nc(OC)n1 17.8%
O=C(O)COc1ccc(/C=C/C(=O)c2ccc(C3CCCCC3)cc2)cc1 -0.44% [at 25 µM]
O=C(COc1ccc(Cl)cc1)Nc1cc(NC(=O)COc2ccc(Cl)cc2)cc(C(=O)O)c1 -12.1%
O=C(O)c1ccc(N/N=C/c2ccc(-c3cccc(Cl)c3)o2)cc1 -2.12%
CS(=O)(=O)C1=NSC2=NC(=O)/C(=C\c3ccc(OC(=O)c4ccco4)c(Br)c3)C(=N)N21 16.8%
CCOc1cc(/C=N/N=C2/NC(=O)C(CC(=O)O)S2)ccc1OCc1ccc(Cl)cc1 (stereo not given) 10.5%
CC(c1ccccc1)N1C(=O)c2ccc(C(=O)Nc3ccccc3C(=O)O)cc2C1=O (stereo not given) 3.54%
CC(C)CS(=O)(=O)C1=NSC2=NC(=O)/C(=C\c3ccc(OC(=O)c4ccco4)cc3)C(=N)N21 -4.18%
COc1ccc(OC)c(/C=C2\SC(=S)N(NS(=O)(=O)c3ccc(C)cc3)C2=O)c1 4.7%
Cc1cc(Cl)ccc1OC(C)C(=O)Nc1ccc(C(=O)Nc2ccccc2C(=O)O)cc1 (stereo not given) 37.9%
O=C(O)c1ccccc1NS(=O)(=O)c1ccc(NNC(=S)Nc2ccc(OC(F)F)cc2)c([N+](=O)[O-])c1 -5.05%
CCc1ccc(N=C2NC(=O)/C(=C/c3cc(Br)c(OCC(=O)O)c(OC)c3)S2)cc1 -9.37%
CC(C)(C)OC(=O)N1CCC(c2cc(=O)n3[nH]cc(C(=O)Nc4ccc(F)c(Cl)c4)c3n2)CC1 5.55%
CC(C)(C)c1ccc(S(=O)(=O)/N=C2\C=C(NS(=O)(=O)c3ccccc3)C(=O)c3ccccc32)cc1 13.5%
N#Cc1c(-c2ccccc2)nc(SCc2cccc(Cl)c2)[nH]c1=O -9.74%
COc1ccc(C(=O)Nc2ccc(/C(C)=N/NC(=O)c3ccncc3)cc2)cc1 2.59%
Cc1ccc(C)c(S(=O)(=O)/N=C2\C=C(NS(=O)(=O)c3ccccc3)C(=O)c3ccccc32)c1 32.6%
O=C1NN(c2ccc(F)c(Cl)c2)C(=O)/C1=C\c1cccc(OC(=O)c2cccs2)c1 27.9%

Reference: PubChem BioAssay AID2279 (Southern Research Specialized Biocontainment Screening …, 2010)
